Measured values published in PubChem BioAssay (Tox21).
Results filed as inconclusive are left out. A number with no mark means an inactive call. Active and inactive are the calls of the source. The call rests on the fitted dose curve; in most records, active means well fitted curve in the direction sought with a large enough effect in the repeat runs; inconclusive means weak or mixed curves; inactive means no such curve, though single readings can be large; an effect the other way counts as inactive or inconclusive.

experiment: A CellTox Green Cytotoxicity Assay to monitor cytotoxicity in HepG2 cells - 16 hour (AID 1224876); conditions: CellTox Green fluorescence; series mostly up to 76.8 µM; cytotoxicity increase: at the top concentration; further: nearly all actives have a fitted effect of over 45% in size
Summary of the method: (§1)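 Nonlytic assay: viable cells exclude the dye, so fluorescence scales with cell death. HepG2 at 600 cells/well, compounds added after 5 h, signal read across 40 h.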
On the % scale 0 is the no-effect control and ±100 the full control effect; potency means the concentration at half of the fitted maximal effect.

Structure (SMILES)	cytotoxicity increase	Potency
O=C(Nc1ccccc1)c1cc(Cl)ccc1O	27.9%	–
Cc1ccc(N=Nc2c(O)ccc3ccccc23)c(C)c1	0.289% [at 35.3 µM]	–
CN1CCN(CCCN2c3ccccc3Sc3ccc(C(F)(F)F)cc32)CC1	–	23.9 µM (active)
CCCCCN=C(N)N/N=C/c1c[nH]c2ccc(OC)cc12	–	6.74 µM (active)
O=C1CCCCCCCCCCCCCC1	21.3%	–
CCN(CC)c1ccc(N=Nc2ccccc2)cc1	-8.05%	–
O=C1CCC/C=C\CCCCCCCCCC1	21.9%	–
Brc1cc(Br)cc(Br)c1	0.528%	–
N#Cc1ccc(C/C(=N/NC(=O)Nc2ccc(OC(F)(F)F)cc2)c2cccc(C(F)(F)F)c2)cc1	-14.3%	–
CCOC(=O)OC(=O)OCC	7.38%	–
CCCCCCCCCC[N+](C)(CCCCCCCCCC)CCC[Si](OC)(OC)OC	–	43.6 µM (active)
c1ccc2c(c1)-c1ccc3ccc4cccc5cc-2c1c3c45	23.2% [at 35.3 µM]	–
O=C(CCCCCCCCc1cccnc1)N1CCC(C=C(c2ccccc2)c2ccccc2)CC1	-15%	–
COc1cc(/C=C/C(=O)CC(=O)/C=C/c2ccc(O)c(OC)c2)ccc1O	–	49.3 µM (active)
C=CC(=O)O[C@H]1C[C@@H]2CC[C@@]1(C)C2(C)C	3.79%	–
CN[C@H]1CC[C@@H](c2ccc(Cl)c(Cl)c2)c2ccc(S(N)(=O)=O)cc21	–	43.6 µM (active)
CC/C=C(\C)C=O	-1.47%	–
O=C(Nc1ccc([N+](=O)[O-])cc1)Nc1ccc([N+](=O)[O-])cc1 (tested in a mixture with another compound)	11.6% [at 35.3 µM]	–
Cc1cccc2c1ccc1ccccc12	8.23%	–
CC(=O)CC(N)=O	1.77%	–
CCC(=O)OC/C=C(\C)CCC=C(C)C	8.75%	–
CCCCC/C=C\C=C\C(=O)OCC	22.8%	–
CC(O)(c1ccc(Cl)cc1)c1ccc(Cl)cc1	–	49 µM (active)
Cc1cc(Br)ccc1NC(=O)CCl	10.3%	–
CC(=O)[C@]1(O)Cc2c(O)c3c(c(O)c2[C@@H](O[C@H]2C[C@H](N)[C@H](O)[C@H](C)O2)C1)C(=O)c1ccccc1C3=O	–	21.3 µM (active)
c1ccc2cc3c4ccccc4c4ccccc4c3cc2c1	0.293%	–

experiment: qHTS RealTime-Glo MT Cell Viability Assay in HepG2 cells - 32 hour (AID 1224877); conditions: RealTime-Glo luminescence; series mostly up to 76.8 µM; activity change, negative = cytotoxic: at the top concentration; further: nearly all actives have a fitted effect of over 55% in size
Summary of the method: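 Compound treatment began 5 h after plating HepG2 cells (600/well) with NanoLuc luciferase and prosubstrate. Plates stayed at 37 C for 40 h; luminescence was captured at six time points, 0 h through 40 h.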

Structure (SMILES)	activity change, negative = cytotoxic	Potency
Cc1ccc(N=Nc2c(O)ccc3ccccc23)c(C)c1	-2.77% [at 35.3 µM]	–
C/C=C/C(=O)OCC(C)C	-4.17%	–
CN1CCN(CCCN2c3ccccc3Sc3ccc(C(F)(F)F)cc32)CC1	–	23.9 µM (active)
CC(C)(C)c1cc(CCC(=O)OCCSCCOC(=O)CCc2cc(C(C)(C)C)c(O)c(C(C)(C)C)c2)cc(C(C)(C)C)c1O	7.3% [at 35.3 µM]	–
C=Cc1ccncc1	5.92%	–
CCCCCN=C(N)N/N=C/c1c[nH]c2ccc(OC)cc12	–	5.35 µM (active)
O=C1CCCCCCCCCCCCCC1	-8.15%	–
CCN(CC)c1ccc(N=Nc2ccccc2)cc1	-5.02%	–
O=C1CCC/C=C\CCCCCCCCCC1	-5.29%	–
Brc1cc(Br)cc(Br)c1	-6.67%	–
CSc1nnc(C(C)(C)C)c(=O)[nH]1	3.09%	–
CCOC(=O)OC(=O)OCC	-2.55%	–
CCCCCCCCCC[N+](C)(CCCCCCCCCC)CCC[Si](OC)(OC)OC	–	49 µM (active)
c1ccc2c(c1)-c1ccc3ccc4cccc5cc-2c1c3c45	-0.49% [at 35.3 µM]	–
CCN(CC)c1ccc(C=O)c(O)c1	-0.0487%	–
CC(C=O)c1ccccc1 (stereo not drawn)	2.16%	–

Structure (SMILES)	activity change, negative = cytotoxic	Potency
C=CC(=O)O[C@H]1C[C@@H]2CC[C@@]1(C)C2(C)C	-1.5%	–
CCC1(C)C(=O)N(Cl)C(=O)N1Cl (stereo not drawn)	-8.45%	–
CN[C@H]1CC[C@@H](c2ccc(Cl)c(Cl)c2)c2ccc(S(N)(=O)=O)cc21	–	19.5 µM (active)
CC/C=C(\C)C=O	-0.448%	–
O=C(Nc1ccc([N+](=O)[O-])cc1)Nc1ccc([N+](=O)[O-])cc1 (tested in a mixture with another compound)	-14.1% [at 35.3 µM]	–
O=C(NCc1ncc(C(F)(F)F)cc1Cl)c1c(Cl)cccc1Cl	-17.2%	–
CCCCCCCCCCCCS(=O)(=O)Cl	9.6% [at 15.8 µM]	–
Cc1cccc2c1ccc1ccccc12	6.59%	–
CC(=O)CC(N)=O	0.517%	–
CCc1cccc(C)c1N(C(=O)C(=O)O)C(C)COC (stereo not drawn)	1.35%	–
CCC(=O)OC/C=C(\C)CCC=C(C)C	-5.05%	–
CCCC(C)C=O (stereo not drawn)	5.13%	–
C=Cc1ccc(O)c(OC)c1	-0.746%	–
Cc1cc(Br)ccc1NC(=O)CCl	–	43.6 µM (active)
c1ccc2cc3c4ccccc4c4ccccc4c3cc2c1	-4.17%	–

experiment: A CellTox Green Cytotoxicity Assay to monitor cytotoxicity in HepG2 cells - 24 hour (AID 1224878); conditions: CellTox Green fluorescence; series mostly up to 76.8 µM; cytotoxicity: at the top concentration; further: nearly all actives have a fitted effect of over 45% in size
Summary of the method: as §1

Structure (SMILES)	cytotoxicity	Potency
Cc1ccc(N=Nc2c(O)ccc3ccccc23)c(C)c1	0.408% [at 35.3 µM]	–
C/C=C/C(=O)OCC(C)C	1.86%	–
CN1CCN(CCCN2c3ccccc3Sc3ccc(C(F)(F)F)cc32)CC1	–	21.3 µM (active)
CC(C)(C)c1cc(CCC(=O)OCCSCCOC(=O)CCc2cc(C(C)(C)C)c(O)c(C(C)(C)C)c2)cc(C(C)(C)C)c1O	0.625% [at 35.3 µM]	–
C=Cc1ccncc1	1.56%	–
CCCCCN=C(N)N/N=C/c1c[nH]c2ccc(OC)cc12	–	5.35 µM (active)
CCN(CC)c1ccc(N=Nc2ccccc2)cc1	-9.08%	–
Brc1cc(Br)cc(Br)c1	7.64%	–
N#Cc1ccc(C/C(=N/NC(=O)Nc2ccc(OC(F)(F)F)cc2)c2cccc(C(F)(F)F)c2)cc1	-1.02%	–
CSc1nnc(C(C)(C)C)c(=O)[nH]1	0.168%	–
CCOC(=O)OC(=O)OCC	5.65%	–
CCCCCCCCCC[N+](C)(CCCCCCCCCC)CCC[Si](OC)(OC)OC	–	21.9 µM (active)
O=C(CCCCCCCCc1cccnc1)N1CCC(C=C(c2ccccc2)c2ccccc2)CC1	0.0781%	–
CCN(CC)c1ccc(C=O)c(O)c1	3.11%	–
COc1cc(/C=C/C(=O)CC(=O)/C=C/c2ccc(O)c(OC)c2)ccc1O	–	49.3 µM (active)
CC(C=O)c1ccccc1 (stereo not drawn)	-8.47%	–

Structure (SMILES)	cytotoxicity	Potency
C=CC(=O)O[C@H]1C[C@@H]2CC[C@@]1(C)C2(C)C	-0.0033%	–
CCC1(C)C(=O)N(Cl)C(=O)N1Cl (stereo not drawn)	-0.863%	–
CN[C@H]1CC[C@@H](c2ccc(Cl)c(Cl)c2)c2ccc(S(N)(=O)=O)cc21	–	13.8 µM (active)
CC/C=C(\C)C=O	-0.0248%	–
O=C(NCc1ncc(C(F)(F)F)cc1Cl)c1c(Cl)cccc1Cl	7.13%	–
CCCCCCCCCCCCS(=O)(=O)Cl	-12.5% [at 15.8 µM]	–
Cc1cccc2c1ccc1ccccc12	4.7%	–
CC(=O)CC(N)=O	2.82%	–
CCc1cccc(C)c1N(C(=O)C(=O)O)C(C)COC (stereo not drawn)	3.02%	–
CCC(=O)OC/C=C(\C)CCC=C(C)C	8.08%	–
CCCCC/C=C\C=C\C(=O)OCC	–	22.8 µM (active)
CCCC(C)C=O (stereo not drawn)	-16.3%	–
CC(O)(c1ccc(Cl)cc1)c1ccc(Cl)cc1	–	49 µM (active)
C=Cc1ccc(O)c(OC)c1	-0.626%	–
CC(=O)[C@]1(O)Cc2c(O)c3c(c(O)c2[C@@H](O[C@H]2C[C@H](N)[C@H](O)[C@H](C)O2)C1)C(=O)c1ccccc1C3=O	–	23.9 µM (active)
